Laboratory results as given in PubChem BioAssay (Tox21).
Several values for one entry are separate records, joined by “and”; a condition that tells them apart may be missing. Equal entries are not always repeated. Records with an inconclusive call do not appear. Where a call stands in place of a potency, no number is given. More than one record can exist for a structure, and the calls need not agree. Activity calls are given as the source filed them. Unless noted, calls follow the shape of the dose curve; as a rule, active = well fitted curve in the direction sought with a large enough effect in the repeat runs; inconclusive = weak or mixed curves; inactive = no such curve, though single readings can be large; an effect the other way counts as inactive or inconclusive.

Legend:
[1] = biological target: Retinoic acid receptor RXR-alpha (Homo sapiens) (UniProt P19793); assay: qHTS assay to identify small molecule agonists of the RXR signaling pathway (AID 1159527; calls by dose curve; also: nearly all actives have a fitted effect of over 35% in size)
Retinoic acid receptor RXR-alpha (Homo sapiens), sequence (P19793 whole entry, looked up): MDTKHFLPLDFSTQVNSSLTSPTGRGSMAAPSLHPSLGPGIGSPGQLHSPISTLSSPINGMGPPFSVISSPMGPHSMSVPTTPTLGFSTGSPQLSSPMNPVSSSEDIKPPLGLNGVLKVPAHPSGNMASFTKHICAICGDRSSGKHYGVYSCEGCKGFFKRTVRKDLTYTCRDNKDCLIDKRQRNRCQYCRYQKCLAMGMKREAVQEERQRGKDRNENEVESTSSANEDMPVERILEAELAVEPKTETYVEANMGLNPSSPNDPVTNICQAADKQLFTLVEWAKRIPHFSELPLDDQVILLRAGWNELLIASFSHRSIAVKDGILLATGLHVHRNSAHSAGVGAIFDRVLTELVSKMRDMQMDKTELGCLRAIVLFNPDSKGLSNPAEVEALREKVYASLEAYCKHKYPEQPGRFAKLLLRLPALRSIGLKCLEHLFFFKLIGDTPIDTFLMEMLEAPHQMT
Outline: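 Agonist mode; 9-cis retinoic acid positive control. HEK 293T UAS-bla reporter cells, 2% charcoal-stripped FBS, 16 hr compound exposure at 37 C/5% CO2. LiveBLAzer B/G FRET substrate 2 hr RT; ex 405, em 460/530 nm.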

[2] = qHTS assay to identify small molecule agonists of the RXR signaling pathway - cell viability counter screen (AID 1159529); also: nearly all actives have a fitted effect of over 50% in size; also: potency is read from the fitted curve at half-maximal effect
Outline: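 Luminescence from CellTiter-Glo (30 min, RT) measured viability in the same wells as the beta-lactamase reporter readout. Cells: GeneBLAzer RXR-alpha HEK 293T, 2% charcoal-stripped FBS. Compound exposure 16 hr, 37 C.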

[3] = qHTS assay to identify small molecule antagonists of the retinoid acid receptor (RAR) signaling pathway - cell viability counter screen (AID 1159551); also: nearly all actives have a fitted effect of over 35% in size; also: potency is read from the fitted curve at half-maximal effect
Outline: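 In this counter screen, the RARE-luciferase line C3RL4 was exposed for 6 h at 37 C and 5% CO2 to compounds with retinol at 1 uM final. Cellular ATP, read by luminescence, served as the viability measure.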

[4] = qHTS assay to identify small molecule antagonists of the retinoic acid receptor (RAR) signaling pathway (AID 1159552; also: nearly all actives have a fitted effect of over 50% in size; also: potency is read from the fitted curve at half-maximal effect)
Outline: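 Luminescence from a RARE luciferase reporter in C3RL4 cells served as read-out. Cells received compounds together with 1 uM final retinol and incubated 6 hr at 37 C before detection reagent was added for 30 min at room temperature.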

[5] = qHTS assay to identify small molecule agonists of the retinoic acid receptor (RAR) signaling pathway (AID 1159553)
Outline: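 In this cell-based screen, 1,000 C3RL4 cells per well were cultured overnight, dosed with test chemicals in DMSO for 6 hr, and assessed for RARE luciferase luminescence.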

[6] = qHTS assay to identify small molecule antagonists of the estrogen related receptor (ERR) signaling pathway from Tox21 library - cell viability counter screen (AID 1224834); also: nearly all actives have a fitted effect of over 30% in size; also: potency is read from the fitted curve at half-maximal effect
Outline: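 Counter screen run in ERR cells (2,000 cells/well): cells pre-incubated 6 h, then treated with compounds for 17.5 h at 37 C. Fluorescence was read 30 min after CellTiter-Fluor addition.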

[7] = biological target: Luciferin 4-monooxygenase (Photinus pyralis) (UniProt P08659); assay: qHTS assay to identify small molecule inhibitors of firefly luciferase (AID 1224835); also: nearly all actives have a fitted effect of over 25% in size; also: potency is read from the fitted curve at half-maximal effect
Luciferin 4-monooxygenase (Photinus pyralis), sequence (P08659 whole entry, looked up): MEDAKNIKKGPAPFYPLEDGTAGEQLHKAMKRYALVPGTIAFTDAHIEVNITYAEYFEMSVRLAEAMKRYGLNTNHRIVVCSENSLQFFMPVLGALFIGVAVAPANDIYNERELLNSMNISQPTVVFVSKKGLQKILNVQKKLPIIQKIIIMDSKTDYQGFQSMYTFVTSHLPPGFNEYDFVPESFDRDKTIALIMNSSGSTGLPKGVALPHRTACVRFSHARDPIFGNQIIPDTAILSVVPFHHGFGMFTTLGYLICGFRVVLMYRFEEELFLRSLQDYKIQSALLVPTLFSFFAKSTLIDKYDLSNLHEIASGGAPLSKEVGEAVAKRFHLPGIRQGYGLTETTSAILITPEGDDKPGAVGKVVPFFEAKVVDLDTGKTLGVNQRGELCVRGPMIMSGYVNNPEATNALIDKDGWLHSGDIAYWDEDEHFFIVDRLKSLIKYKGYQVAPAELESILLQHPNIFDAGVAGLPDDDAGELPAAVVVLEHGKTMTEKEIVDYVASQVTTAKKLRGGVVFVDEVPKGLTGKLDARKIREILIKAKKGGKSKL
Outline: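 Quantitative HTS format; KM concentrations of both substrates. Purified P. pyralis FLuc activity quantified from luminescence images.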

[8] = qHTS assay to identify small molecule antagonists of the constitutive androstane receptor (CAR) signaling pathway - cell viability counter screen (AID 1224837); also: series mostly up to about 92 µM; nearly all actives have a fitted effect of over 45% in size
Outline: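 CITCO at 50 nM final was added alongside compounds (15 concentrations) to double-stable hCAR/CYP2B6-2.2kb HepG2 cells. Following 23 hr at 37 C, cell viability was quantified by CellTiter-Fluor fluorescence intensity.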

[9] = qHTS assay to identify small molecule antagonists of the estrogen related receptor signaling pathway with the pleiotropic PPARgamma coactivator (PGC) from Tox21 10K library (AID 1224841; call rule not given here; also: actives are mostly falling curves and most rising ones were filed inactive; nearly all actives have a fitted effect of over 50% in size; also: potency is read from the fitted curve at half-maximal effect)
Outline: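 One-Glo luminescence, measured after half an hour at room temperature, quantified reporter output of PGC/ERR cells. These had been plated at 2,000 per well, incubated 6 h, dosed with compounds in DMSO, then kept 18 h at 37 C.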

[10] = biological target: Nuclear receptor subfamily 1 group I member 3 (Homo sapiens) (UniProt Q14994); assay: qHTS assay to identify small molecule agonists of the constitutive androstane receptor (CAR) signaling pathway (AID 1224839); also: series mostly up to about 92 µM; nearly all actives have a fitted effect of over 15% in size
Nuclear receptor subfamily 1 group I member 3 (Homo sapiens), sequence (Q14994 whole entry, looked up): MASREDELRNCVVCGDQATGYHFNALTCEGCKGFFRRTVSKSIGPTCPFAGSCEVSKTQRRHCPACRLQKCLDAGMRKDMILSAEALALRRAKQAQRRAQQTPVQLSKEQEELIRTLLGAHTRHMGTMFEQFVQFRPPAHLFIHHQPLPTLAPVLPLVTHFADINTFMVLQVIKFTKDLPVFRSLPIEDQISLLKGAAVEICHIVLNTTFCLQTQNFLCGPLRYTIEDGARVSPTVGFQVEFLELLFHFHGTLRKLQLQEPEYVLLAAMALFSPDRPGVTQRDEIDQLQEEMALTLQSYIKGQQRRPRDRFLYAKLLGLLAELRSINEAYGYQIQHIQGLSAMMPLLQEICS
Outline: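 Luminescence read-out (ONE-Glo, 30 min, room temperature) from double-stable HepG2-CYP2B6-hCAR cells exposed 24 h to 15-point compound series in presence of 0.75 uM PK11195 final.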

[11] = qHTS assay to identify small molecule antagonists of the estrogen related receptor signaling pathway with the pleiotropic PPARgamma coactivator (PGC) from Tox21 10K library - cell viability counter screen (AID 1224840; active = well fitted cell-killing curve with a large enough effect in the repeat runs, not every such curve was filed as active; also: nearly all actives have a fitted effect of over 40% in size; also: potency is read from the fitted curve at half-maximal effect)
Outline: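 Readout: fluorescence intensity from CellTiter-Fluor after 30 min at 37 C/5% CO2. Preceded by 17.5 h treatment of PGC/ERR cells with DMSO-dissolved compounds, added 6 h post-seeding.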

[12] = qHTS assay to identify small molecule agonists of the constitutive androstane receptor (CAR) signaling pathway - cell viability counter screen (AID 1224836); also: series mostly up to about 92 µM; nearly all actives have a fitted effect of over 45% in size
Outline: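 Viability read-out: CellTiter-Fluor fluorescence after 23 h compound exposure at 37 C/5% CO2 in double-stable HepG2-CYP2B6-hCAR cells, with PK11195 present at 0.75 uM final; compounds tested in 15-point titration.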

[13] = biological target: Nuclear receptor subfamily 1 group I member 3 (Homo sapiens) (UniProt Q14994); assay: qHTS assay to identify small molecule antagonists of the constitutive androstane receptor (CAR) signaling pathway (AID 1224838); also: nearly all actives have a fitted effect of over 40% in size
Outline: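 Inhibition of CITCO-driven (50 nM final) CYP2B6 reporter expression is measured in HepG2 cells stably carrying hCAR. Fifteen compound concentrations are applied for 24 h at 37 C, followed by luciferase luminescence.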

[14] = qHTS assay to identify small molecule agonists of the estrogen related receptor signaling pathway with the pleiotropic PPARgamma coactivator (PGC) from Tox21 10K library (AID 1224842); also: nearly all actives have a fitted effect of over 15% in size
Outline: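 PGC/ERR reporter cells (NTP line) were seeded 2,000 per well, rested 6 h at 37 C/5% CO2, then pin-dosed with compounds in DMSO for 18 h at 37 C; luciferase read by One-Glo luminescence after 30 min at room temperature.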

Compound	Potency [1]	Potency [2]	Potency [3]	Potency [4]	Potency [5]	Potency [6]	Potency [7]	Potency [8]	Potency [9]	Potency [10]	Potency [11]	Potency [12]	Potency [13]	Potency [14]
Nc1cc(-c2ccncc2)c[nH]c1=O	inactive	inactive	inactive	inactive	inactive	inactive	inactive	inactive	inactive	–	–	–	–	–
CC(C)(CO)COC(=O)C(C)(C)CO	inactive	inactive	inactive	inactive	inactive	inactive	inactive	inactive	inactive	inactive	inactive	–	–	–
NC(=O)NNc1ccccc1	inactive	inactive	inactive	inactive	inactive	inactive	–	inactive	–	inactive	inactive	inactive	–	–
Clc1cc(Cl)c(Cl)cc1Cl	inactive	inactive	inactive	inactive	inactive	inactive	inactive	inactive	inactive	–	inactive	inactive	–	–
CCOC(=O)[C@H](CCc1ccccc1)N[C@@H](C)C(=O)N1Cc2ccccc2C[C@H]1C(=O)O	inactive	inactive	inactive	inactive	inactive	inactive	inactive	inactive	inactive	inactive	inactive	–	inactive	inactive
C=C(C)C(=O)OCC(CC)(COC(=O)C(=C)C)COC(=O)C(=C)C	inactive	inactive	inactive	inactive	inactive	inactive	inactive	inactive	–	inactive	–	–	–	–
CCOC(=O)C1OC1c1ccccc1 (stereo not given)	inactive	inactive	inactive	inactive	inactive	inactive	inactive	inactive	–	inactive	inactive	–	inactive	–
CC(C)(C)C(=O)C1C(=O)c2ccccc2C1=O	inactive	inactive	inactive	inactive	inactive	60.5 µM (active) and 43.3 µM (active)	31.4 µM (active)	–	–	–	48.1 µM (active) and inactive	–	inactive	–
CC(=O)CCc1ccccc1	inactive	inactive	inactive	inactive	inactive	inactive	inactive	inactive	inactive	inactive	inactive	–	inactive	–
CC(C)(N=C=O)c1cccc(C(C)(C)N=C=O)c1	inactive	inactive	inactive	inactive	inactive	inactive	inactive	inactive	48.2 µM (active) and inactive	inactive	inactive	–	–	–
CCCCOCCO	inactive	inactive	inactive	inactive	inactive	inactive	inactive	inactive	inactive	inactive	inactive	–	–	–
O=C(c1cc(O)c(O)c(O)c1)c1ccc(O)c(O)c1O	inactive	inactive	inactive	inactive	inactive	54.3 µM (active) and 54.5 µM (active)	–	inactive	inactive	inactive	–	–	inactive	inactive
CCC(C)C=O (stereo not given)	inactive	inactive	inactive	inactive	inactive	inactive	inactive	inactive	–	inactive	inactive	–	–	–
CNC[C@H](O)[C@@H](O)[C@H](O)[C@H](O)CO	inactive	inactive	inactive	inactive	inactive	inactive	inactive	inactive	–	inactive	inactive	–	inactive	–
C=C(C)C(=O)OCCCCCC	inactive	inactive	inactive	inactive	inactive	inactive	inactive	inactive	–	–	inactive	–	–	–
Oc1c(Cl)cc(Cl)c(Cl)c1Cl	inactive	15.2 µM (active) and 13.8 µM (active)	inactive	inactive	inactive	inactive	inactive	inactive	59.8 µM (active) and 54.5 µM (active)	–	inactive	inactive	–	–
CCC(=O)O	inactive	inactive	inactive	inactive	–	inactive	inactive	inactive	–	–	inactive	inactive	–	–
CC(C)(C)C1CCC(O)CC1 (stereo not given)	inactive	inactive	inactive	inactive	inactive	inactive	–	inactive	–	inactive	inactive	inactive	inactive	–
CCCCC/C=C\C/C=C\CCCCCCCC(=O)OC	inactive	inactive and 34.7 µM (active)	inactive	inactive	inactive	inactive	inactive	inactive	–	inactive	–	–	inactive	–
O=[N+]([O-])c1cc(N(CCO)CCO)ccc1NCCO	inactive	inactive	48.5 µM (active) and 48.6 µM (active)	30.6 µM (active)	inactive	48.5 µM (active)	28.2 µM (active) and 39.9 µM (active)	inactive	–	–	–	–	–	–
OC[C@@H](O)[C@@H](O)[C@H](O)[C@@H](O)CO	inactive	inactive	inactive	inactive	inactive	inactive	inactive	inactive	inactive	–	inactive	–	–	–
COC(=O)c1ccc(C(=O)OC)cc1	inactive	15.7 µM (active) and inactive	inactive	inactive	inactive	24.7 µM (active) and inactive	32.1 µM (active) and inactive	–	–	inactive	–	–	–	–
